Assay outcomes as filed in PubChem.
A selection: hits, their analogues and other compounds. The true share with any hit is near 8.1%.
ELG1 DNA repair: inhibitors of ELG1-dependent DNA repair in HEK293T cells; 330,000 tested, 2.3% active; HEK293T ELG1-luciferase reporter, luminescence, 16 h; DNA damage induced by 5-fluorouridine; Potency, µM (titrated, usually from 46.1 µM), actives largely listed as inhibitors; note: nearly all actives have a fitted effect of over 55% in size
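Quantitative HTS, concentration-response format. 2,000 cells/well co-treated with 5-fluorouridine and compound, 16 hr in 5% CO2 at 37 °C; ONE-Glo luminescence read after 30 min.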
SW480 rereplic: induces DNA re-replication in SW480 colon adenocarcinoma cells | Potency, µM (series often up to 46.1 µM), most hits filed as activators | SW480 DNA re-replication, Hoechst DNA content imaging, 48 h | AID 624297 | 340,000 tested, 1.8% active; note: nearly all actives have a fitted effect of over 55% in size
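Hoechst fluorescence of nuclei (405 nm excitation, 500-530 nm emission) measured by plate-scanning imager after 48 hr compound exposure at 37 C; re-replication scored as increased number of nuclei with elevated intensity.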
MCF10A rereplic: induces DNA re-replication in MCF 10a normal breast cells. AID 624296. MCF 10A DNA re-replication, Hoechst nuclear intensity, 48 h. 350,000 tested, 2.9% active. Potency, µM (top dose mostly 46.1 µM), most hits filed as activators; note: nearly all actives have a fitted effect of over 50% in size
KB-3-1 cytotox: kills parental KB-3-1 adenocarcinoma cells. KB-3-1 viability, CellTiter-Glo ATP luminescence, 72 h. Potency, µM (top dose mostly 46.1 µM), usual class: cytotoxic. AID 1347075. 400,000 tested, 1.4% active; note: nearly all actives have a fitted effect of over 60% in size
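Multi-concentration cytotoxicity screen in KB-3-1 cells grown in DMEM lacking phenol red with 10% FBS. After 72 h at 37 °C with compound, ATP-dependent luminescence was recorded.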
KB-V1 cytotox: KB-V1 MDR subline cytotoxicity; KB-V1 MDR cells viability, CellTiter-Glo, 72 h; Potency, µM (doses to about 46.1 µM), most hits filed as cytotoxic; 400,000 tested, 3.4% active; note: nearly all actives have a fitted effect of over 60% in size
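Cytotoxicity via CellTiter-Glo luminescence after 72 h compound exposure at 37 degrees C. Cells: drug-selected KB-V1 line, DMEM phenol-red free plus 10% FBS. Compounds tested at multiple concentrations; normalized data fitted to concentration-effect curves.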
Numbers stand for hits; - = inactive; ? = inconclusive; . = no result given; ! = repeats disagree. Calls come from the whole dose curve; as a rule, active = well fitted curve in the direction sought with a large enough effect; inconclusive = small, poorly fitted or top-dose-only effect, or another doubt; inactive = no such curve, though single readings can be large; an effect the other way counts as inactive or inconclusive.

SMILES	ELG1 DNA repair	SW480 rereplic	MCF10A rereplic	KB-3-1 cytotox	KB-V1 cytotox
Cc1ccc(S(=O)(=O)CCC(=O)N2CCN(c3ccccc3O)CC2)cc1	-	9.2µM	?	-	-
O=C1NCCc2c1[nH]c1ccccc21	-	-	-	?	6.51µM
COc1ccc(/C=C(/C#N)C(=O)Nc2ccc(O)cc2)cc1C(=O)O	-	-	-	-	-
CCOC(=O)c1c(C)oc2c(F)c(F)c(F)c(F)c2c1=O	?	?	6.51µM	?	?
CC1CN(S(=O)(=O)c2cccc(C(=O)N(Cc3nnc(-c4ccccc4Cl)o3)C3CC3)c2)CC(C)O1 (stereo unspecified)	5.8µM	-	-	-	-
Cc1cc(Br)c(NC(=O)CN2C(=O)NC3(CCOc4ccccc43)C2=O)c(Br)c1 (stereo unspecified)	.	.	.	-	-
Cc1cccc(NC(=S)NNC(=S)NCc2ccccc2)c1	-	-	-	-	?
COc1ccc(CNC(=O)C(=O)NCCC2CCCCN2S(=O)(=O)c2ccccc2)cc1 (stereo unspecified)	?	-	-	-	-
CSc1ccc(N/N=C(/C#N)S(=O)(=O)C(C)(C)C)cc1	18.3µM	-	-	-	?
Cc1ccc(N=C2NC(=O)/C(=C/c3cccn3C)S2)cc1	?	10µM	?	?	?
CCOC(=O)c1sc(NC(=O)c2cc3ccccc3o2)nc1C	?	-	-	-	-
Cc1ccc(NC(=O)C2=C(c3ccccc3)S(=O)(=O)CCS2(=O)=O)cc1	?	2.1µM	?	?	?
COc1ccccc1NS(=O)(=O)c1cc(NC(=O)c2ccc(Cl)nc2)ccc1Cl	13µM	-	18µM	?	8.2µM
Cc1cc(C)cc(NC(=O)c2ccc(S(=O)(=O)NCc3cccnc3)cc2)c1	?	-	-	-	-
Cc1ccc(C(=O)Nc2sc3c(c2C(=O)O)CCCC3)o1	?	-	-	?	?
Cc1ccc(NC(=O)CN2C(=O)S/C(=C\c3cccn3C)C2=O)cc1	-	-	?	-	-
O=C(CN1CCN(c2ccc(Cl)cc2)CC1)Nc1ccc(F)cc1	-	-	-	?	21µM
CN(C)c1nc(NS(=O)(=O)c2ccc(Cl)cc2)nc(N(C)C)n1	?	-	-	-	13µM
CCc1ccc(C2=CC(c3cccc(C)c3)n3c(nc4ccccc43)N2)cc1 (stereo unspecified)	.	.	.	-	-
COc1cc(CCC(C)=O)ccc1OC(=O)c1c(F)cccc1Cl	?	-	-	-	-
Cc1ccc(/C=C2\Sc3ccccc3C2=O)s1	?	-	23.1µM	-	-
CCOC(=O)N1CCN(C(=O)COc2cccc3c2CCN(Cc2cccc(C)c2)C3=O)CC1	21µM	-	-	-	18µM
O=C(CNC(=O)c1cccc(Br)c1)N/N=C/c1cccs1	-	?	-	-	?
COc1ccc(/C=N/NC(=O)C(=O)N2CCCCCC2)cc1	?	-	-	-	-
COc1ccc(CCN(Cc2nc3ccccc3c(=O)[nH]2)C(=O)c2ccco2)cc1	?	-	-	-	20.6µM
SMILES	ELG1 DNA repair	SW480 rereplic	MCF10A rereplic	KB-3-1 cytotox	KB-V1 cytotox
COc1cccc(C(=O)/C=C/Nc2ccc(S(=O)(=O)Nc3cccc(C(C)=O)c3)cc2)c1	?	20.6µM	10.3µM	-	?
CN(C(=O)COC(=O)c1cc(=O)[nH]c2ccccc12)c1ccccc1	-	-	-	-	-
CCOC(=O)c1c(C)[nH]c(C)c1S(=O)(=O)NCCN1CCN(c2cc(Cl)ccc2C)CC1	?	-	-	16µM	?
COc1cccc(CNC(=O)Cc2ccc(NC(=O)N3CCSc4ncccc43)cc2)c1OC	.	.	.	-	-
CN(C)CC1CCC/C(=C\c2ccc(OC(=O)c3ccc(Cl)cc3)cc2)C1=O (stereo unspecified)	.	?	?	?	20.6µM
COc1ccc(N2C(c3cc(OC)cc(OC)c3)=Cc3ccccc3C2CC(C)=O)cc1 (stereo unspecified)	.	.	.	23.1µM	-
C=CCOCC(O)Cn1c(N2CCCC2)nc2c1c(=O)n(C)c(=O)n2C (stereo unspecified)	-	-	1.3µM	-	-
O=C(NC(=S)N1CCN(C/C=C/c2ccccc2)CC1)c1ccc(Cl)nc1	18µM	-	-	-	-
O=C(C1=C[C@H](c2ccc(Br)cc2)C[C@H](OCCCCO)O1)N1CCN(Cc2ccc3c(c2)OCO3)CC1	?	-	18.4µM	-	?
Cc1cccc(NC(=O)CNC(=O)COc2ccc(C(=O)c3ccc(F)cc3)cc2)c1C	?	?	15µM	6.5µM	?
COc1ccc(Oc2ccccc2/C=C/C(=O)O)cc1	-	-	-	-	-
